Measured values published in PubChem BioAssay AID1508621 (National Center for Advancing Translational Sciences (NCATS), 2021).
Records with an inconclusive call do not appear. Unmarked numbers belong to inactive results. Calls of active or inactive are those of the source. The call rests on the fitted dose curve; in most records, active means well fitted inhibition curve with a large enough effect; inconclusive means small, poorly fitted or top-dose-only effect; inactive means no such curve, though single readings can be large or run the other way.

assay: Confirmatory qHTS for Identification of Small Molecule Inhibitors of Huntingtin Promoter Activity; conditions: HEK293 HTT promoter firefly luciferase reporter, 24 h; series mostly up to 57.5 µM; activity change, negative = inhibition: at the top concentration; further: nearly all actives have a fitted effect of over 65% in size
Text: Assay Provider: Russell L. Margolis M.D.
Department Neurology, Johns Hopkins University School of Medicine, Baltimore, MD
Huntington's Disease (HD) is a neurodegenerative disorder caused by a CAG repeat expansion in exon 1 of huntingtin (HTT). While there are currently no disease-modifying treatments for HD, recent efforts have focused on development of nucleotide-based therapeutics to lower HTT expression. As an alternative to siRNA or oligonucleotide methods, we hypothesized that suppression of HTT expression might be accomplished by small molecules that either (1) directly decrease HTT expression by suppressing HTT promoter activity or (2) indirectly decrease HTT expression by increasing the promoter activity of HTT-AS, the gene antisense to HTT that appears to inhibit expression of HTT.
We developed and employed a high throughput screen for modifiers of HTT and HTT-AS promoter activity using luminescent reporter HEK293 cells; of the 52,041 compounds tested, we identified 898 replicable hits. We used a rigorous stepwise approach to assess compound toxicity and the capacity of the compounds to specifically lower huntingtin protein in 5 different cell lines, including HEK293 cells, HD lymphoblastoid cells, mouse primary neurons, HD iPSCs differentiated into cortical-like neurons, and HD hESCs. We found no compounds which were able to lower huntingtin without lowering cell viability in all assays, though the potential efficacy of a few compounds at non-toxic doses could not be excluded.
SEQUENCE No. (1, 2, 3, etc.); […] (e.g., Cells, Incubation, Reagent, etc.); VALUE and DESCRIPTION.
1; Reagent; 4 uL; 2,500 Hek293 luciferase reporter cells per wells
3; Compound; 23 nL; Control inhibitor / compound library
5; Reagent; 2.5 uL; Firefly Luc reagent; Dual-Glo Luciferase Reporter Assay System (Promega)
6; Time; 10 min; room temperature incubation
7; Detection; Luminescence; FLuc
NOTES (numbers refer to sequence above)
1; High-throughput screening, measuring luminescence from a Hek293 luciferase reporter, was performed in 1,536 well white-walled tissue-culture treated plates. 2,500 cells were plated in 4 uL of Opti-MEM per well using a Multidrop Combi Reagent Dispenser (ThermoFisher).
2; Assay plates were cultured for 24 hours.
3; Control inhibitor (PTC124; final concentration of 50 uM) and compound library (at final concentrations of 460 nM - 57.5 uM) were added to the assay plate using the Kalypsis Pintool Robotic System equipped with 1536 pinheads.
4; Cells were then incubated for 24 hours at 37C prior to luminescence measurements.
5; In all cases, luminescence was measured using the Dual-Glo Luciferase Reporter Assay System (Promega) following the manufacturer's instructions.
6; Room temperature incubation.
7; Luminescence signal was obtained using the PerkinElmer ViewLux plate reader. Results were normalized to vehicle control (0% activity) and zero RLU (-100% activity).
Potency means the concentration at half of the fitted maximal effect.

SMILES	activity change, negative = inhibition	Potency
Cc1cccc(-n2c(/C=C\c3cccc(Br)c3)nc3ccccc3c2=O)c1	-13.2%	
CCN(CC)C(=O)N[C@@H]1C=C2c3cccc4[nH]cc(c34)C[C@@H]2N(C)C1	-14.5%	
O=C(N[C@H]1CN2CCC1CC2)c1ccc(Cl)cc1	-0.0179%	
CNC(=O)N1N=C(c2ccc(N)cc2)c2cc3c(cc2CC1C)OCO3 (stereo not drawn)	77.4% [at 115 µM]	
O=c1c2ccccc2nc(/C=C/c2cccc3ccccc23)n1-c1ccccc1Cl	-14.5%	
CCCCc1ccc(NC(=O)c2cccn(Cc3ccc(Cl)cc3)c2=O)cc1	-27.8%	
CC(C)(O)C=CC(=O)[C@](C)(O)[C@H]1[C@H](O)C[C@]2(C)[C@@H]3CC=C4[C@@H](C=C(O)C(=O)C4(C)C)[C@]3(C)C(=O)C[C@@]12C		0.757 µM (active)
CC(C)N[C@@H]1CCn2c(=O)[nH]c3cccc(c32)[C@@H]1O	2.69%	
Cc1ccccc1Cn1cccc(C(=O)Nc2nc3ccccc3s2)c1=O		12 µM (active)
COc1ccc(-n2c(/C=C\c3ccccc3F)nc3ccccc3c2=O)cc1OC	-14.4%	
CCOc1ccc(NC(=O)c2cccn(Cc3cccc(Cl)c3)c2=O)cc1	-21%	
Nc1c(C(=O)Nc2ccc(Cl)c(C(F)(F)F)c2)sc2nc3c(cc12)N1CCC3CC1		12 µM (active)
Cc1ccc(-n2c(/C=C/c3ccc(Br)s3)nc3ccccc3c2=O)cc1	-18.3%	
